# Measured values from PubChem BioAssay AID602179 (National Center for Advancing Translational Sciences (NCATS), 2012).
# The campaign covered roughly 390,000 compounds. About 360 (0.092%) were called active. Only a selection was taken, and actives are over-represented in it overall. Values without a mark were called inactive. Calls come from the whole dose curve; as a rule, active = well fitted inhibition curve with a large enough effect; inconclusive = small, poorly fitted or top-dose-only effect; inactive = no such curve, though single readings can be large or run the other way.
# Target: Isocitrate dehydrogenase [NADP] cytoplasmic (Homo sapiens) (UniProt O75874)
# Sequence (O75874 whole entry R132H, change not shown): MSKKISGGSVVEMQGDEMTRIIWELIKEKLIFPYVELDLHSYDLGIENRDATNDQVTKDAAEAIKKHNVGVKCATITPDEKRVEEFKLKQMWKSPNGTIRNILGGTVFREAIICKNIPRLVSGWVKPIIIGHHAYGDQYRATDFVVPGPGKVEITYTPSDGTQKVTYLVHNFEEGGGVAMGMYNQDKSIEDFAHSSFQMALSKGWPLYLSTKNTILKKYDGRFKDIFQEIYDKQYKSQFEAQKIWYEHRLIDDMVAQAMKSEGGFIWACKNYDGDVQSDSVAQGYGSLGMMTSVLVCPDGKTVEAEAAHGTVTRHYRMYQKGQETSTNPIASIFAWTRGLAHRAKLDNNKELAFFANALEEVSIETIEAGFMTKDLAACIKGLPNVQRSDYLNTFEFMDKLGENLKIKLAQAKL
# Assay: qHTS for Inhibitors of mutant isocitrate dehydrogenase 1 (IDH1): qHTS; note: nearly all actives have a fitted effect of over 65% in size
# Conditions: IDH1-R132H enzyme, NADPH consumption, diaphorase/resazurin fluorescence; series mostly up to 76.6 µM; activity change, negative = inhibition: at the top concentration
# Source text: Unbiased genomic sequencing for 22 glioma genomes found recurrent mutation of isocitrate dehydrogenase 1 (IDH1) on chromosome 2q33-a gene encoding the cytosolic isoform of IIDH1associated with the tricarboxylic acid cycle (TCA) that catalyzes the oxidative decarboxylation of isocitrate, yielding alpha-ketoglutarate and CO2 via NADP+ to NADPH conversion. Subsequent studies confirmed the recurrent IDH mutations in up to 70% of secondary gliomas and in 10% of AML cases. […] This in effect defines IDH1 as an oncogene, and provides an extraordinary opportunity to discover chemical probes against mutant IDH1 that may translate into much needed new therapies for glioma and AML patients. […] NIH Chemical Genomics Center [NCGC] NIH Molecular Libraries Probe Centers Network [MLPCN] MLPCN Grant: DA032129 Assay Submitter (PI): Lenny Dang, Agios Pharmaceuticals
# IDH1-R132H (0.5 ug/mL) was dispensed into black, solid-bottom 1536-well plates at 3 uL/well in 20 mM Tris-HCl (pH 7.5), 150 mM NaCl, 10 mM MgCl2, 4 mM beta-ME, and 0.05% protease-free BSA. Then, 23 nL of compounds or DMSO were delivered to each well using a pin tool. A pre-read was run on the Viewlux to identify fluorescent compounds (540 nm excitation filter, 598 nm emission filter, bodipy mirror and 2 second exposure). After 30 minutes of incubation with compound, 3 uL of substrate mix were dispensed (0.016 mM NADPH, 2 mM alpha-KG, 20 mM Tris-HCl (pH 7.5), 150 mM NaCl, 10 mM MgCl2, and 0.05% protease-free BSA). Plates were spun for 1 min at 1000xg and incubated at room temperature for 80 min. Then 1.5 uL of each detection reagent component for the coupling system were added (0.12 mg/mL diaphorase and 0.072 mM resazurin, each in 20 mM Tris-HCl (pH 7.5), 150 mM NaCl, 10 mM MgCl2, and 0.05% protease-free BSA ) The protein, substrate and two detection components were maintained at 4 °C throughout the screen. Additionally, the substrate and resazurin reagents were protected from light. The plates were measured on an Envision plate reader for fluorescence signal using a 540 nm excitation filter and 590 nm emission filter with 10 flashes. 1x and 0x (no-enzyme) IDH1-R132H enzyme control were used to normalize %Activity of identified inhibitors; 0x enzyme values corresponded to 100% Activity (full inhibition), while 1x IDH1-R132H enzyme values were used to normalize 0%Activity (no inhibition). Concentration-response curves were fitted to the signals arising from the resulting fluorescence. The concentration-effect curves were then classified based on curve quality (r2), response magnitude and degree of measured activity, and compounds were subsequently categorized based on their curve class. […] Keywords: isocitrate dehydrogenase, IDH1, IDH1-R132H, MLSMR, MLPCN, NIH Roadmap, qHTS, NCGC
# % is set by controls: 0 for no effect and ±100 for the full control effect; potency is the fitted concentration of half-maximal effect.
SMILES,"activity change, negative = inhibition",Potency
O=C(C1CC1)N1CCc2cc(Br)cc(S(=O)(=O)N3CCN(c4ccccc4F)CC3)c21,-11%,–
COc1ccc(N2C(=O)CSC23C(=O)N(Cc2cccc(F)c2)c2ccccc23)cc1Cl (stereo not given),-7.21%,–
O=C(NCc1ccccc1)c1ccc2c(c1)nc1n2CCCCC1,-2.7%,–
Cn1ccc2cc(S(=O)(=O)N3CCCC(C(=O)NCc4ccccc4F)C3)ccc21 (stereo not given),-13.5%,–
CCOc1ccc(CNC(=O)c2ccc3c(c2)nnn3C2CCCC2)cc1,-1.82%,–
CN(C(=O)CSc1nc2ccccc2n1Cc1ccccc1C#N)c1ccccc1,-6.83%,–
Cc1ccc(CNS(=O)(=O)c2ccc(C(=O)N(C)C)s2)cc1,0.733%,–
O=C(CCc1ccccc1)NCc1ccc2c(c1)CCN2C(=O)c1ccccc1,-11.1%,–
Cc1cc(C)cc(OCC(=O)Nc2nc(-c3ccc(F)cc3)ns2)c1,-3.14%,–
Cc1ccc(CSc2nc3cccnc3n2Cc2ccc(C(=O)NC3CC3)cc2)cc1,0.151%,–
CCOc1ccc(S(=O)(=O)N(CC(=O)NCCSCc2ccc(C)cc2)c2ccccc2)cc1,8.13%,–
CCCCc1nn2c(=O)cc(COC(=O)c3ccccc3NC(=O)C(C)(C)C)nc2s1,-4.52%,–
COc1ccc(-c2nc(CN3CCC(C(=O)NCCN(CC(C)C)CC(C)C)CC3)c(C)o2)cc1OC,-5.21%,–
COc1ccc(NC(=O)CSc2nccn2Cc2ccc3c(c2)OCO3)cc1,-2.7%,–
O=C(CN1C(=O)CCn2nc(-c3ccccc3)cc21)NCc1ccccc1,8.18%,–
Cc1ccc(-c2nn(CCC(=O)Nc3ccc(OC(F)(F)F)cc3)c(=O)c3ccccc23)cc1,-1.17%,–
O=C(CSc1oc(-c2ccco2)nc1S(=O)(=O)c1ccccc1)c1ccc(Cl)cc1,8.02%,–
Cc1noc(/C=C/N(C)C)c1S(=O)(=O)N1CCCC(C(=O)Nc2cccc(F)c2)C1 (stereo not given),2.9%,–
O=C(CCc1nc(CN2CCN(S(=O)(=O)c3ccc(F)cc3)CC2)no1)N1CCCCC1,1.03%,–
O=C(CN1CCSc2ccccc21)N1CCN(c2ccccc2)CC1,9.76%,–
COc1ccc(OC)c(NC(=O)CSC2=Nc3ccccc3C3=NC(CC(=O)NCCc4ccccc4)C(=O)N23)c1 (stereo not given),-6.25%,–
O=S(=O)(c1ccc(Br)cc1)c1nnn2c1nc(N1CCOCC1)c1sccc12,7.56%,–
Cc1cccc(OCCCC(=O)Nc2sc3c(c2C(N)=O)CCC(C)C3)c1 (stereo not given),15.6%,–
Cc1ccc(O)c(NC(=O)c2cc(-c3ccc(F)cc3)no2)c1,0%,–

SMILES,"activity change, negative = inhibition",Potency
CCc1ccccc1NC(=O)Cc1ccc(NC(=O)N2CCCCc3ccccc32)cc1,9.63%,–
Cc1ccc(Cl)cc1N1CCN(C(=O)c2cnc3c(-c4ccc(F)cc4)c(C)nn3c2C)CC1,-4.49%,–
COc1ccc(C)cc1NC(=O)COCc1cc(-c2cccs2)on1,11%,–
CN(Cc1ccccc1)S(=O)(=O)c1ccc(F)c(C(=O)Nc2cccc(Cl)c2Cl)c1,0%,–
COc1ccc(CNC(=O)COC(=O)C2=Cc3ccccc3OC2)cc1,–,52.1 µM (active)
CC1CN(C(=O)N2CCC(C(=O)NCc3cccs3)CC2)c2ccccc2O1 (stereo not given),13.4%,–
COc1cc(OC)c(C2C=C(C(=O)O)Nc3ncnn32)cc1OC (stereo not given),-1.93%,–
Cc1ccccc1Nc1nn2c(=O)c3ccc(C(=O)NCCc4ccc(Cl)cc4)cc3nc2s1,2.65%,–
Cn1c(COc2ccc(Cl)cc2)nc2ccccc2c1=O,–,52.1 µM (active)
COc1ccc(C(CCN(Cc2ccc(OC)c(OC)c2)C(=O)CCl)c2ccccc2)cc1 (stereo not given),–,36.9 µM (active)
Cc1ccc(CCNC(=O)c2ccc3c(c2)N(Cc2cc(C)ccc2C)C(=O)c2ccccc2S3=O)cc1 (stereo not given),-5.3%,–
CCOC(=O)c1cccc(NC(=O)Cn2cnc3nc4c(cc3c2=O)CCCC4)c1,-4.55%,–
CC(C)NC(=O)c1nn(-c2ccccc2F)nc1CO,-6.1%,–
Cc1ccccc1CNC(=O)CCc1cn(Cc2ccccc2C)c2ccccc12,0%,–
Cc1ccc2nc(-c3ccc(C)c(NC(=O)Cc4ccccc4)c3)oc2c1,4.91%,–
CC(C)c1ccc(Cn2c(COc3ccccc3)nc3ccccc32)cc1,-0.67%,–
COc1ccc(CNC(=O)CSc2nc3ccccc3nc2Cc2ccccc2)cc1,10.4%,–
COc1ccc(Cl)cc1N(C)C(=O)c1cc2c(=O)oc3ccc(C)cc3c2s1,9.62%,–
COc1cc(C(=O)NCCc2csc3nc(-c4ccccc4C)nn23)cc(OC)c1OC,-17.5%,–
Cc1cc(Cl)ccc1NC(=O)Cc1ccc(NC(=O)N2CCCCc3ccccc32)cc1,-7.17%,–
Cc1ccc(-n2ncc3c(N4CCC(C(N)=O)CC4)ncnc32)cc1,-7.51%,–
Cc1ccccc1CCNC(=O)C1CCN(c2nc3ccccc3nc2C(F)(F)F)CC1,4.43%,–
Cc1ccc(-c2cc(-c3coc4ccccc4c3=O)c3c(n2)-c2cc(Cl)ccc2OC3)cc1,-15%,–
COc1ccc(-c2nc(C)c(CCNC(=O)c3ccc(C(F)(F)F)cc3)s2)cc1OC,4.38%,–

SMILES,"activity change, negative = inhibition",Potency
COc1ccc(CNC(=O)CCc2c(C)nn(-c3ccc(N4CCCC4)nn3)c2C)cc1,-5.82%,–
COc1ccc(S(=O)(=O)c2c(Nc3ccc(C)cc3)sc(C(=O)c3ccc(C)cc3)c2N)cc1,-3.17%,–
CCN(CCCNC(=O)Cn1ncc2c3ccccc3n(C)c2c1=O)Cc1ccccc1,1.64%,–
Cc1ccc(CNC(=O)CSc2c(C)cnc3c2c(=O)n(C)c(=O)n3C)cc1,-5.79%,–
CCCCn1c(CNC(=O)C23CC4CC(CC(C4)C2)C3)nnc1SCC(=O)Nc1ccc(C)cc1,-2.28%,–
COc1ccccc1NC(=O)CSc1oc(-c2ccco2)nc1S(=O)(=O)c1ccc(Br)cc1,5.21%,–
O=c1[nH]cnc2c1c(-c1ccccc1)cn2-c1ccc(F)cc1,-0.586%,–
O=C(Nc1ccccc1Br)c1cc(CN2CCCC2)on1,18.6%,–
Cc1ccc(C(=O)NCCSc2c(C)[nH]c3ccccc23)cc1C,15%,–
COc1cc2c(-c3ccc4c(c3)OCO4)c(-c3ccsc3)oc(=O)c2cc1OC,–,10 µM (active)
COc1ccc(NC(=O)Cn2cc(C(=O)c3ccncc3)c(=O)c3cc(C)ccc32)cc1Cl,-15.1%,–
CCC(=O)N1CCc2cc(S(=O)(=O)NCCC(=O)Nc3cccc(C)c3C)ccc21,0%,–
COc1cc(OC)c(N(C)C(=O)c2cc3c(=O)oc4ccccc4c3s2)cc1Cl,-4.35%,–
CCN(CCCNC(=O)c1cc2cc3cc(OC)ccc3nc2s1)c1ccccc1,3.91%,–
COc1ccc(/C=C/c2nc(C#N)c(NCc3ccc(F)cc3)o2)cc1OC,4.01%,–
CCc1ccc(NC(=O)C2CCCN2S(=O)(=O)c2ccc3nc(-c4ccccc4)[nH]c3c2)cc1 (stereo not given),12.1%,–
CN(C)c1ccc(C(CNS(=O)(=O)c2cc(F)ccc2F)N2CCOCC2)cc1 (stereo not given),0%,–
CCOc1ccc(NC(=O)C(=O)NCCc2csc3nc(-c4ccccc4F)nn23)cc1,-15.9%,–
CCCNc1ncnc2c1c(-c1ccccc1)cn2-c1ccc(OCC)cc1,–,28.2 µM (active)
CCOC(=O)c1ccc(NC(=O)Cn2c(=O)n(-c3ccc(C)cc3)c(=O)c3c2cnn3C)cc1,0%,–
CCOc1ccc(NC(=O)c2cn(C3CCCCC3)c(=O)c3c2c2ccccc2n3C)cc1,-10.2%,–
O=C(Nc1nc2c(s1)CCCC2)c1ccccc1F,5.05%,–
Cc1ccc(Nc2nc3ccccc3nc2-n2nc(C)cc2C)c(Cl)c1,0%,–
Cc1ccc(Cl)cc1NC(=O)C(C)n1nnc2sc(-c3ccccc3)cc2c1=O (stereo not given),-9.89%,–

SMILES,"activity change, negative = inhibition",Potency
Cc1ccc(-c2nnc(Nc3cccc(Br)c3)c3ccccc23)cc1S(=O)(=O)NCC1CCCO1 (stereo not given),-14.4%,–
CSc1ccc(CCNC(=O)c2ccc3c(c2)nc2n3CCOC2)cc1,17.1%,–
CCOc1cccc(C(=O)Nc2nnc(S(=O)(=O)N(C)c3ccc(C)cc3)s2)c1,0%,–
COc1ccc(CNC(=O)c2cc3c(s2)-c2ccccc2OC3)cc1,7.22%,–
O=C(NC1CC(=O)N(c2ccc(F)cc2)C1)C1CCCCC1 (stereo not given),2.04%,–
CCOc1ccc(Nc2nc3c(S(=O)(=O)c4cccc(Cl)c4)nnn3c3ccsc23)cc1,11.3%,–
O=C(/C=C/c1ccccc1)Nc1cc(-c2nc3cc(Cl)ccc3o2)ccc1Cl,3.86%,–
CCc1ccc(S(=O)(=O)c2nnn3c2nc(N2CCN(CC)CC2)c2sccc23)cc1,-17.2%,–
CCCN1CCN(CCCNC(=O)c2ccc3nc(Cc4ccccc4)oc3c2)CC1,29.4%,–
N#Cc1ccc(-c2cccs2)nc1SCc1ccc(Br)cc1,-10.1%,–
COC(=O)c1cc(S(=O)(=O)N2CCN(c3cc(Cl)ccc3C)CC2)c[nH]1,-12.5%,–
CCOC(=O)c1c(C)[nH]c(C)c1S(=O)(=O)N1CCCC(C(=O)NCc2ccccc2Cl)C1 (stereo not given),-13.9%,–
CCCc1nc2c(c(=O)c3ccccc3n2C)c(=O)n1C1CCCCCC1,–,46.5 µM (active)
Cc1ccc(N2CC(C(=O)Nc3ccc(N(C)C)cc3)CC2=O)cc1Cl (stereo not given),-6.08%,–
COc1cc2nc(SCC(=O)Nc3ccccc3F)n3nc(-c4ccccc4)nc3c2cc1OC,0%,–
Cc1ccc(S(=O)(=O)N(Cc2nc(-c3ccc(Cl)cc3)no2)C2CCCCC2)cc1,0.339%,–
Cc1ccc(NC(=O)CSc2nnc3[nH]c(=O)cc(C)n23)cc1Cl,-5.19%,–
COc1cc(C(=O)N2CCN(c3ccc(Nc4ccc(C)cc4)nn3)CC2)cc(OC)c1OC,4.91%,–
O=C(NCC(c1cccnc1)N1CCc2ccccc21)c1cccc(C(F)(F)F)c1 (stereo not given),-1.72%,–
Cc1c(NC(=O)Cc2ccccc2)cccc1-c1nc2cccnc2s1,0%,–
COc1ccc(S(=O)(=O)NCc2cccn2Cc2cccc(C)c2)cc1,-0.432%,–
COc1cccc(NC(=O)C(=O)NCC(c2ccc3c(c2)OCO3)N2CCN(C)CC2)c1 (stereo not given),4.3%,–
Cc1c(Cl)cccc1-c1ccc(CNCCCSc2nnnn2C)o1,0%,–
